# Laboratory results as given in PubChem BioAssay (Tox21).
# Inconclusive results are not listed. A call without a number means that no potency is given here. Values without a mark were called inactive. Active and inactive are the calls of the source. Unless noted, calls follow the shape of the full dose curve.
# Legend:
# [1] = qHTS assay to identify small molecule agonists of the vitamin D receptor (VDR) signaling pathway - cell viability counter screen (AID 743224; active = well fitted cell-killing curve with a large enough effect in the repeat runs; also: nearly all actives have a fitted effect of over 50% in size); details: VDR-bla HEK293T viability, CellTiter-Glo luminescence, 16 h; series mostly up to 62.6 µM
# Outline: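 VDR-bla cells were preincubated 4 h at 37C/5% CO2, then exposed to compounds for 16 h. After the 2 h room-temperature bla FRET read, CellTiter-Glo was added to the same wells and luminescence read after 30 min.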
# [2] = qHTS assay to identify small molecule antagonists of the vitamin D receptor (VDR) signaling pathway - cell viability counter screen (AID 743225; active = well fitted cell-killing curve with a large enough effect in the repeat runs; also: nearly all actives have a fitted effect of over 50% in size); details: VDR-bla HEK293T viability, CellTiter-Glo luminescence, 16 h; series mostly up to 61 µM
# Outline: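 Same-well multiplex: following 16 h treatment of HEK 293T cells carrying a UAS-driven beta-lactamase reporter with compound and agonist (3 nM final), and a 2 h FRET substrate step, CellTiter-Glo was added and luminescence read after 30 min.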
# [3] = qHTS assay to identify small molecule agonists of the NFkB signaling pathway (AID 1159509; active = well fitted curve in the direction sought with a large enough effect in the signal ratio in the repeat runs, not every such curve was filed as active; the % refers to the signal ratio); details: NFkB-bla ME-180 cells, beta-lactamase FRET ratio, 5 h; series mostly up to 61 µM
# Outline: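 ME-180 NFkB-bla, 2,000 cells/well, overnight plating; cpd pinned in DMSO, 5 h 37 C; B/G FRET substrate 1.5 h RT; ex 405, em 460/530 nm.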
# [4] = qHTS assay to identify small molecule agonists of the NFkB signaling pathway - cell viability counter screen (AID 1159515); details: NFkB-bla ME-180 viability, CellTiter-Glo luminescence, 5 h; series mostly up to 61 µM; also: nearly all actives have a fitted effect of over 55% in size
# Outline: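 NFkB-bla ME-180 cells, 2,000/well, were plated overnight at 37 C, 5% CO2, then exposed to compounds in DMSO for 5 hr. After the bla FRET read, CellTiter-Glo was added to the same wells; luminescence was read after 30 min at room temperature.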
# [5] = qHTS assay to identify small molecule agonists of the endoplasmic reticulum stress response signaling pathway (AID 1159516; active = well fitted activation curve with a large enough effect in the signal ratio in the repeat runs, not every such curve was filed as active; the % refers to the signal ratio); details: ESRE-bla HeLa, ER stress beta-lactamase reporter, 5 h; series mostly up to 61 µM
# Outline: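 CellSensor ESRE-bla HeLa cells, carrying a beta-lactamase reporter driven by the ER stress response element, were plated overnight and exposed to compounds for 5 hr at 37 C. Reporter activity was read as FRET substrate fluorescence after 2 hr at room temperature.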
# [6] = qHTS assay to identify small molecule agonists of the endoplasmic reticulum stress response signaling pathway - cell viability counter screen (AID 1159517); details: ESRE-bla HeLa viability, CellTiter-Glo luminescence, 5 h; series mostly up to 61 µM; also: nearly all actives have a fitted effect of over 50% in size
# Outline: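 CellTiter-Glo was added to wells already read for beta-lactamase FRET, and luminescence was recorded 30 min later. Cells: ESRE-bla HeLa, 1,500 per well, compound exposure 5 hr at 37 C.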
# [7] = qHTS assay to identify small molecule antagonists of the retinoid-related orphan receptor gamma (ROR-gamma) signaling pathway - cell viability counter screen (AID 1159520; active = well fitted cell-killing curve with a large enough effect in the repeat runs; also: nearly all actives have a fitted effect of over 50% in size); details: Tet-on RORgamma CHO cells viability, ATP luminescence, 16 h; series mostly up to 92.4 µM
# Outline: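 Tet-on ROR gamma CHO cells (1,000/well) were plated 4 hr, given compounds in DMSO for 2 hr at 37 C, then induced with 1 uM final doxycycline for 16 hr. Viability was read as ATP by CellTiter-Glo luminescence after 30 min.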
# [8] = qHTS assay to identify small molecule agonists of the AP-1 signaling pathway - cell viability counter screen (AID 1159525); details: ME-180 AP-1-bla cells viability, ATP luminescence, 5 h; series mostly up to 76.8 µM; also: nearly all actives have a fitted effect of over 55% in size
# Outline: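 ME-180 AP-1-bla, 2500 cells/well, Opti-MEM + 0.5% dialyzed FBS; overnight 37 °C; cpd 15-pt titration, 5 h 37 °C; CellTiter-Glo 30 min RT; luminescence read; normalised to TOAB and DMSO controls.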
# [9] = qHTS assay to identify small molecule agonists of the AP-1 signaling pathway (AID 1159526); details: ME-180 (cervical carcinoma) AP-1-bla reporter, beta-lactamase FRET ratio, 5 h; series mostly up to 76.8 µM; also: potency is read from the fitted curve at half-maximal effect
SMILES,Potency [1],Potency [2],outcome [3],outcome [4],outcome [5],outcome [6],Potency [7],outcome [8],Potency [9],"activity, negative = cytotoxicity [7]","viability change, negative = cytotoxic [8]",activation [9]
COC(C)CCO (stereo not drawn),inactive,inactive,inactive,inactive,inactive,inactive,inactive,inactive,inactive,–,–,–
CN1[C@@H]2CC[C@H]1CC(OC(=O)c1c[nH]c3ccccc13)C2 (stereo partly drawn),inactive,inactive,inactive,inactive,inactive,inactive,inactive,inactive,23.9 µM (active),–,–,–
Oc1ccccc1F,inactive,–,inactive,inactive,inactive,inactive,inactive,inactive,inactive,–,–,–
Cc1cn([C@@H]2O[C@H](CO)[C@@H](O)[C@@H]2F)c(=O)[nH]c1=O,inactive,inactive,inactive,inactive,inactive,inactive,inactive,inactive,inactive,–,–,–
C=C(C)C(=O)OCCOP(=O)(O)O,inactive,inactive,inactive,inactive,inactive,inactive,inactive,inactive,inactive,–,–,–
CC/C=C\CCOC(=O)CCCCC,inactive,–,inactive,inactive,inactive,inactive,inactive,inactive,inactive,–,–,–
CC(=O)N[C@@H](CC(C)C)C(=O)O,inactive,inactive,inactive,inactive,inactive,inactive,inactive,inactive,inactive,–,–,–
O=c1oc2c(O)c(O)cc3c(=O)oc4c(O)c(O)cc1c4c23,inactive,inactive,inactive,inactive,inactive,inactive,–,–,–,0.685% [at 19 µM],7.4% [at 15.8 µM],21.4% [at 15.8 µM]
C1CCOC1,inactive,–,inactive,inactive,inactive,inactive,inactive,inactive,inactive,–,–,–
COc1cc(C)ccc1C(C)C,inactive,inactive,inactive,inactive,inactive,inactive,inactive,inactive,inactive,–,–,–
Cn1cnc2c(F)c(Nc3ccc(Br)cc3Cl)c(C(=O)NOCCO)cc21,inactive,inactive,inactive,inactive,inactive,inactive,inactive,inactive,inactive,–,–,–
CC(=O)N(CC(O)CN(C(C)=O)c1c(I)c(C(=O)NCC(O)CO)c(I)c(C(=O)NCC(O)CO)c1I)c1c(I)c(C(=O)NCC(O)CO)c(I)c(C(=O)NCC(O)CO)c1I (stereo not drawn),inactive,inactive,inactive,inactive,inactive,inactive,inactive,inactive,inactive,–,–,–
Oc1ccccc1C=NCc1ccccc1,inactive,inactive,inactive,inactive,inactive,inactive,inactive,inactive,inactive,–,–,–
CCCCCCC,inactive,inactive,inactive,inactive,inactive,inactive,inactive,inactive,inactive,–,–,–
